Most compounds without a hit are left out; they make up all but 0.81% or so of the library.
LRH-1 inv ag = LRH-1 (NR5A2) inverse agonists, primary screen, cell-based, luminescence, HEK293T, StAR-luciferase reporter; LRH-1 transfected, 24 h; inhibition, % at 3.6 µM; hit rate 0.13% among 360,000; AID 602396, 2012;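 active means inhibition above the mean inhibition of all tested compounds plus 3 SD, cut at about 73% in these data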
SRC3 inh = SRC3 coactivator transcriptional activity inhibitors, primary screen, cell-based, luminescence; HEK293 GAL4-SRC3 luciferase reporter; inhibition, % at 3.6 µM; hit rate 0.17% among 360,000;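 active means inhibition above a per-campaign cutoff, the mean of all compounds plus 3 SD, cut at about 60% in these data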;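 further: higher means less SRC3-driven luciferase light from the GAL4 reporter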
NCOA2 inhibitor = inhibition of GAL4-SRC2 driven luciferase reporter, primary screen, SRC2 inhibitor project, cell-based, luminescence | Nuclear receptor coactivator 2 (Homo sapiens), Q15596 | HEK293 GAL4-SRC2 luciferase reporter | inhibition, % at 9 µM | hit rate 0.17% among 370,000;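 active means inhibition above the mean inhibition of all tested compounds plus 3 SD, set per campaign, cut at about 52% in these data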
SRC1 inh = SRC1 coactivator transcriptional activity inhibitors, primary screen, cell-based, luminescence. hit rate 0.12% among 360,000. HEK293 GAL4-SRC1 luciferase reporter. inhibition, % at 3.6 µM;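 active means inhibition above the campaign mean plus 3 SD, with each screening campaign given its own cutoff, cut at about 60% in these data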
COUP-TFII inh = NR2F2 transcriptional activity inhibitors, primary screen, cell-based, luciferase reporter, HEK293T, luminescence; HEK293T NGFI-A luciferase reporter; inhibition, % at 8.6 µM; hit rate 0.7% among 370,000; AID 686940, 2013;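 active means inhibition above a per-plate cutoff, mean inhibition of test wells between control levels plus 3 SD, cut at about 38% in these data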;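 further: cells cotransfected with COUP-TFII expression vector driving the NGFI-A reporter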
Target sequence (P24468 whole entry, looked up): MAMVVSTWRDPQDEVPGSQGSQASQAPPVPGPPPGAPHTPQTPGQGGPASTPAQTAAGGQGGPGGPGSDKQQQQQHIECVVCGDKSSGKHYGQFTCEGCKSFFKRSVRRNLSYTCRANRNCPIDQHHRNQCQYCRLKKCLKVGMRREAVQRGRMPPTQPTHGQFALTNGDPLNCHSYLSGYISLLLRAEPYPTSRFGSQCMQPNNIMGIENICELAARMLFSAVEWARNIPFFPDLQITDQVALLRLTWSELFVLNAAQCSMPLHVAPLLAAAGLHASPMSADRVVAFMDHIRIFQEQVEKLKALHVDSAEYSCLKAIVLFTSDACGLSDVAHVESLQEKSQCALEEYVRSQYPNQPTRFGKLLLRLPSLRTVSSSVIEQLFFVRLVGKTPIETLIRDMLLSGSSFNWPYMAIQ
Gal4-VP16 ctr = Gal4-VP16 luciferase reporter inhibitors, counter-screen for COUP-TFII antagonist project, cell-based, luminescence, HEK293 | inhibition, % at 8.5 µM | hit rate 25% among 2,500 | shares compounds with COUP-TFII inh | AID 687007, 2013; in the data active means inhibition above about 13%
COUP-TFII conf = NR2F2 transcriptional activity inhibitors, confirmation, cell-based, luciferase reporter, HEK293, triplicate | hit rate 45% among 2,500 | shares compounds with COUP-TFII inh | inhibition, % at 8.5 µM | HEK293 NGFI-A luciferase reporter, luminescence | AID 687008, 2013;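 active means mean inhibition over three repeats above a set limit taken from the earlier primary screen, cut at about 38% in these data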
Each line names hits and unclear results; the compound was inactive in the other large screens (follow-up assays come after a bar, where shown).

O=C(Cn1cnc2c(nnn2Cc2ccccc2F)c1=O)NCc1ccco1	none
O=S1(=O)c2ccc(N3CC[C@@H](O)C3)cc2O[C@H]2CCN1C2	none (no result: LRH-1 inv ag, SRC3 inh, SRC1 inh)
COc1ccc(NC(=O)c2ccc(S(=O)(=O)N(C)c3ccccc3)cc2)cn1	COUP-TFII inh 41 | Gal4-VP16 ctr inactive | COUP-TFII conf inactive
C=CC(=O)N1C/C(=C/c2ccccc2)C(=O)/C(=C\c2ccccc2)C1	NCOA2 inhibitor 67, COUP-TFII inh 98 | Gal4-VP16 ctr 71 | COUP-TFII conf 101
O=C1CCC[C@H]2Cc3nc4cccc(Cl)c4cc3C[C@]23CCCN13	none (no result: LRH-1 inv ag, SRC3 inh, NCOA2 inhibitor, SRC1 inh)
COCCNC(=O)C1(C)CCN(C(=O)c2cccnc2Oc2ccccc2)C1 (stereo not drawn)	none
CC(C)(C)OC(=O)n1cc(-c2ccccc2)c2c(-c3ccccc3)c(O)ccc21	none (no result: LRH-1 inv ag, SRC3 inh, SRC1 inh)
CCOC(=O)[C@]12CCC=C1N(Cc1cccc3ccccc13)C(=O)[C@H](CC(=O)NCc1ccc(OC)c(OC)c1)C2	COUP-TFII inh 37 (no result: SRC3 inh, SRC1 inh) | Gal4-VP16 ctr inactive | COUP-TFII conf inactive
Cn1c(=O)c2cc(NC(=O)NCc3ccccc3)ccc2n1C/C=C/c1ccccc1	none
CS(=O)(=O)N(CC(=O)NC1CCCC1)C1CCCCC1	none
Cc1cc(NC2CCCC2)n2ncc(-c3ccccc3)c2n1	COUP-TFII inh 48 | Gal4-VP16 ctr inactive | COUP-TFII conf 52
CC1(C)CC2CC(C)(CN2S(=O)(=O)c2ccc(C(=O)Nc3ccc(S(=O)(=O)N4CCOCC4)cc3)cc2)C1 (stereo not drawn)	COUP-TFII inh 53.2 | Gal4-VP16 ctr inactive | COUP-TFII conf 64.0
O=C(O)CSCC(=O)Nc1ccc(C2CCCCC2)cc1	LRH-1 inv ag 80, SRC3 inh 74, NCOA2 inhibitor 91, SRC1 inh 76, COUP-TFII inh 90 | Gal4-VP16 ctr 83 | COUP-TFII conf 77
CCC(C)CNC(=O)c1[nH]c(C(F)(F)F)nc1-c1ccccc1 (stereo not drawn)	none
Cc1ccc(NC(=O)O/N=C/c2c(C)nn(C(C)(C)C)c2C)cc1Cl	LRH-1 inv ag 88, SRC3 inh 92, NCOA2 inhibitor 95, SRC1 inh 91, COUP-TFII inh 100 | Gal4-VP16 ctr 93 | COUP-TFII conf 110
Cc1cc(Cl)ccc1OC(C)C(=O)Nc1ccc([N+](=O)[O-])cn1 (stereo not drawn)	none
C=C(C)CN1C(=O)C2(OCCO2)c2cc(Br)ccc21	none
CC1Cc2cc(-c3csc(NC(=O)Cc4cccs4)n3)ccc2N1S(C)(=O)=O (stereo not drawn)	SRC3 inh 64, COUP-TFII inh 81 | Gal4-VP16 ctr inactive | COUP-TFII conf 85
CC(C)COc1ccc(C/C(N)=N/n2cnnc2)cc1	COUP-TFII inh 39 | Gal4-VP16 ctr inactive | COUP-TFII conf inactive
COc1ccc(S(=O)(=O)N2CCCCC2)cc1NC(=O)CCOc1cc(C)ccc1C	none
O=C(Nc1ccc(-c2nc3ccccc3o2)cc1)c1ccc(N2C(=O)C3C4C=CC(C4)C3C2=O)cc1 (stereo not drawn)	COUP-TFII inh 41 | Gal4-VP16 ctr inactive | COUP-TFII conf 40
COc1ccc(/C=C/C(=O)Nc2ccc(C)c(S(=O)(=O)N3CCOCC3)c2)cc1	COUP-TFII inh 68.5 | Gal4-VP16 ctr inactive | COUP-TFII conf inactive
O=C(CN1C(=O)c2ccccc2S1(=O)=O)c1ccccc1Cl	NCOA2 inhibitor 57, COUP-TFII inh 63 | Gal4-VP16 ctr inactive | COUP-TFII conf inactive
O=C(c1cc(COc2cccc(C(F)(F)F)c2)on1)N1CCC(c2ccccc2)CC1	none
CN(C)c1nc(-c2cn(CCC#N)c3ccccc23)cs1	none
CCCCNC(=O)c1ccccc1NC(=O)CCC	none
COc1ccc(/C=N/OCC(=O)NC(c2ccccc2)c2ccccc2)cc1OC	COUP-TFII inh 61 | Gal4-VP16 ctr inactive | COUP-TFII conf 62
